Experimental data taken from article PMC5700166.

Experiments:
Assay in all cases: protein-binding microarray (PBM); PBM: ~300 nM protein, 6 mM HEPES pH 7.8, 80 mM KCl, 0.5 mM EDTA, 0.5 mM EGTA, 6% glycerol, 35 ng/ul poly-dIdC, 1% milk, 1 h, room temperature; Ap Aiptasia and Nv Nematostella (sea anemones) / Co Capsaspora / Aq Amphimedon (sponge) / Dm Drosophila / Hu human; RHD is the Rel homology domain; high values mean tight binding
Settings in all cases: dsDNA, one strand shown
GST-Ap-NF-kB RHD = target: T1, GST-Ap-NF-kB RHD (Exaiptasia pallida (Aiptasia), UniProt A0A913YAJ5 2-422)
T1 sequence: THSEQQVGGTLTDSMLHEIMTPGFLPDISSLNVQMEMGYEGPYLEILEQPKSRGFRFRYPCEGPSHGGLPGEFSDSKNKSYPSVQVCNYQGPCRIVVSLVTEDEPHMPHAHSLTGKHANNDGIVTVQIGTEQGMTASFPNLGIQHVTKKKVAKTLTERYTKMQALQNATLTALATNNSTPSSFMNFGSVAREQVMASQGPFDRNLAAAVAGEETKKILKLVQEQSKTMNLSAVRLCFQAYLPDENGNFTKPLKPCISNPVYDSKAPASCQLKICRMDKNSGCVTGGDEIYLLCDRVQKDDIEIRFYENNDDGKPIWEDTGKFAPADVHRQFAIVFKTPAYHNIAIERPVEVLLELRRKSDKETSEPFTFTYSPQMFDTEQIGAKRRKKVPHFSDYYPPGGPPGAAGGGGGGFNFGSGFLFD

[1] = target: T2, GST-Nv-NF-kB (Cys allele) (Nematostella vectensis, UniProt E5G601 2-411)
T2 sequence: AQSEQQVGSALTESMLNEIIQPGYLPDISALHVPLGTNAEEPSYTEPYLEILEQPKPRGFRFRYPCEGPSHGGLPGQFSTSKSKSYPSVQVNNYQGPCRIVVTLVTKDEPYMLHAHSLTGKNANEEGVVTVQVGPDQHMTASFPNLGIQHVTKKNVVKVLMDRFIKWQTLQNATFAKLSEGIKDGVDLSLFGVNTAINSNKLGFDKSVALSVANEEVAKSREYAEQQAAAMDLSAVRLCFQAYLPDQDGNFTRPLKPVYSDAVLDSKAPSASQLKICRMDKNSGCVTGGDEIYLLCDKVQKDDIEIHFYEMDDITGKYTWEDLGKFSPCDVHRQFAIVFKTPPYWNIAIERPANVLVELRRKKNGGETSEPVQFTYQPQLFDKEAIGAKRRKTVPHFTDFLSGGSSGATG

GST-Co-NF-kB = target: T3, GST-Co-NF-kB (Capsaspora owczarzaki, UniProt F1ARL5 200-546)
T3 sequence: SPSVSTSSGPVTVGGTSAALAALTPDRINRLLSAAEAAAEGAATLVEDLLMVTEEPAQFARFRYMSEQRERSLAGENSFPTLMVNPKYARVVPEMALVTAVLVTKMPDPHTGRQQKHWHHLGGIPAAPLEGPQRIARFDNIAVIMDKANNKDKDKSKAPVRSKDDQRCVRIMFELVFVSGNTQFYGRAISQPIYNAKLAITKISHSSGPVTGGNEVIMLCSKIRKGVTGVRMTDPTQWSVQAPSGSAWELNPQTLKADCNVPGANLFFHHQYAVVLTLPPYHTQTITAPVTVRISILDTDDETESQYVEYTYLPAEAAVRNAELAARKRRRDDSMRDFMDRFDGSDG

GST-Dm-Relish = target: T4, GST-Dm-Relish (Drosophila melanogaster, UniProt Q94527 99-473)
T4 sequence: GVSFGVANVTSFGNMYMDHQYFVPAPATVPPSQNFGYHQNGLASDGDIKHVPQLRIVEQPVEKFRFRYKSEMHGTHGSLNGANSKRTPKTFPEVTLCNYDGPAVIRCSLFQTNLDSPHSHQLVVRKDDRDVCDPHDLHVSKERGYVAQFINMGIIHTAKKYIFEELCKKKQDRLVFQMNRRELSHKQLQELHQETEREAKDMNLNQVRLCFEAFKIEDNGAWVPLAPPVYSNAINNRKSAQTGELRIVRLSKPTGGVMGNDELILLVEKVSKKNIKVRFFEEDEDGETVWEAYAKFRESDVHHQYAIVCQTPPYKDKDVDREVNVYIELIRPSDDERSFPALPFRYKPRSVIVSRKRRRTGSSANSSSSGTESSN

GST-Aq-NF-kB = target: T5, GST-Aq-NF-kB (Amphimedon queenslandica, UniProt A9Y5G7 2-389)
T5 sequence: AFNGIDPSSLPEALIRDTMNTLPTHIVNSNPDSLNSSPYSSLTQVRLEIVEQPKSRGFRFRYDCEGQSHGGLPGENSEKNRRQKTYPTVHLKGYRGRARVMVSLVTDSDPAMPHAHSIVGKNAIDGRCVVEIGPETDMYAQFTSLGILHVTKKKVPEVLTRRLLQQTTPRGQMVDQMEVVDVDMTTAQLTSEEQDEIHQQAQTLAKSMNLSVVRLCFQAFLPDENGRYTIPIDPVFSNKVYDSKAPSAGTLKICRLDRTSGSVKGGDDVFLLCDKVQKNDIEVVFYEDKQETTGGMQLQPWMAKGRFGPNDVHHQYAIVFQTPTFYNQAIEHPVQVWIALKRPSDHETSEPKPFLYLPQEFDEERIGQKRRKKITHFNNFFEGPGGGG

Sequence	binding signal (GST-Ap-NF-kB RHD)	binding signal [1]	binding signal (GST-Co-NF-kB)	binding signal (GST-Dm-Relish)	binding signal (GST-Aq-NF-kB)
CCGATTAACATCACCCAGGGAAATGATGTTAATCGGGTCTTGATTCGCTTGACGCTGCTG	1.54 z-score	2.66 z-score	2.73 z-score	1.46 z-score	2.69 z-score
CCGATTAACATCACCCCTCCCCATGATGTTAATCGGGTCTTGATTCGCTTGACGCTGCTG	3.7 z-score	2.55 z-score	3.58 z-score	3.67 z-score	2.92 z-score
CCGATTAACATCACCCCTCCCCCTGATGTTAATCGGGTCTTGATTCGCTTGACGCTGCTG	4.84 z-score	3.91 z-score	4.73 z-score	3.78 z-score	4.12 z-score
CCGATTAACATCACAATACCCCCTGATGTTAATCGGGTCTTGATTCGCTTGACGCTGCTG	7.39 z-score	4.51 z-score	4.26 z-score	4.2 z-score	4.87 z-score
CCGATTAACATCAGGGCGTCCCCTGATGTTAATCGGGTCTTGATTCGCTTGACGCTGCTG	6.5 z-score	5.76 z-score	2.03 z-score	8.13 z-score	7.89 z-score
CCGATTAACATCAGGGGAGGAAATGATGTTAATCGGGTCTTGATTCGCTTGACGCTGCTG	3.45 z-score	4.2 z-score	7.38 z-score	1.91 z-score	3.51 z-score
CCGATTAACATCAGAACTTCCCATGATGTTAATCGGGTCTTGATTCGCTTGACGCTGCTG	2.63 z-score	2.58 z-score	1.5 z-score	3.3 z-score	2.91 z-score
CCGATTAACATCAAATAGCCCCCTGATGTTAATCGGGTCTTGATTCGCTTGACGCTGCTG	5.01 z-score	4.8 z-score	2.9 z-score	4.26 z-score	5.62 z-score
CCGATTAACATCACGAAAATCCCTGATGTTAATCGGGTCTTGATTCGCTTGACGCTGCTG	4.71 z-score	4.39 z-score	1.55 z-score	6.19 z-score	4.64 z-score
CCGATTAACATCACGGGAAACTCTGATGTTAATCGGGTCTTGATTCGCTTGACGCTGCTG	3.67 z-score	4.12 z-score	4.3 z-score	1.55 z-score	4.35 z-score
